Compounds without any hit were thinned out: in the full panel of roughly 83,000, 20% have a hit.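 Method: cells in 96-well plates; compound added at one concentration; 48 h incubation; percent growth measured; values under 10 scored active.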 Unmarked numbers belong to inactive results. The source made the active and inactive calls.
What follows are molecules tested on IGROV1 ovarian (assay: NCI-60 one-dose screen, 48 h (100 = growth as untreated, 0 = no growth, -100 = all killed)). Conditions: 10 µM unless noted.

| Structure (SMILES) | growth |
| --- | --- |
| N#Cc1c(N)nc(NCCO)nc1-c1ccc(F)cc1 | 102% |
| CC/C=C\C[C@H](O)C/C=C1/C(=O)C=C[C@@H]1C/C=C\CCCCO | 15.5% |
| FC(F)(F)c1cc(Nc2ccc3cc(OCCCN4CCOCC4)ccc3n2)ccc1Cl | 54.3% |
| N#C/C(=C\c1ccc(Br)cc1)n1nnc2cc(F)c(F)cc21 | 6.79% (active) |
| CNC(=O)NCC1OC(n2cnc3c(NC(=O)Nc4ccccc4)ncnc32)C(O[Si](C)(C)C(C)(C)C)C1CC(=O)N(C)OC (configuration not stated) | -36.6% (active) |
| CN(C)CC1C(=O)O[C@H]2[C@H]1CC/C(COC(=O)c1cc3ccccc3[nH]1)=C\CC[C@@]1(C)O[C@@H]21 (some centres not stated) | -41.2% (active) |
| S=C(Cc1ccc2c(c1)CCCC2)N1CCOCC1 | 101% |
| Cc1cc(Cl)nc(NCc2cc(Nc3ccnc4cc(Cl)ccc34)ccc2F)n1 | 64.7% |
| COC(=O)[C@]12CC[C@@H](C)[C@H](C)[C@@H]1C1=CC[C@@H]3[C@@]4(C)C(C=O)=C[C@@](C)(CO)[C@@H]4[C@H](O)C[C@@]3(C)[C@]1(C)CC2 | 3.94% (active) |
| CCN1CCN(c2cc(C)nc(NCc3cc(Nc4ccnc5cc(Cl)ccc45)ccc3F)n2)CC1 | 59.1% |
| C=CCOC1=CC(=O)c2ccccc2C1=O | 85.5% |
| COc1ccc(-c2nc(SC(C)C)nc(NNC(N)=S)c2C#N)cc1 | 52.6% |
| Cc1cc(C)c2c(-c3nnc(N)s3)cc(=O)oc2c1 | 101% |
| Oc1c(CN2CCCC2)cc(COCc2ccc(Br)cc2)c2cccnc12 | -6.09% (active) |
| O=[N+]([O-])c1ccc(-c2cc(-c3ccc(Nc4nc(Nc5ccc(Cl)cc5)nc(Nc5ccc(Cl)cc5)n4)cc3)no2)cc1 | 92% |
| O=C1/C(=C/c2ccc(F)cc2)C=C(c2ccccc2)N1CCc1ccccc1 | 62.3% |
| O=C(O)c1ccc2c(c1Cl)C(=O)c1ccccc1C2=O | 167% |
| COc1cc(N=Nc2ccc(N)cc2)c(OC)cc1N=Nc1ccccc1.[Cl][Zn][Cl] | 47.6% |
| O=[N+]([O-])c1ccc(OCCO)cc1 | 105% |

| Structure (SMILES) | growth |
| --- | --- |
| CCN(CC)c1nc(SCC(=O)Nc2nc3ccc(C)cc3s2)nc(-c2ccccc2)c1C#N | 65.7% |
| Cc1cc(NCCCCNc2ccnc3cc(Cl)ccc23)nc(Nc2ccc(C(=O)N3CCCC3)cc2)n1 | 81.9% |
| COc1ccc(-c2nc3c(c(=O)n2C(C)=O)C(c2ccc(Cl)cc2)c2sc4c(Cl)cccc4c2O3)cc1 (configuration not stated) | 12.5% |
| COc1ccc2[nH]c(O)c(/C=c3/cc4c(c(-c5ccc(F)c(OC)c5)n3)=Nc3ccccc3-4)c2c1 | 84.6% |
| N#CC1=C(/N=C/c2ccccc2)Oc2c(ccc3ccccc23)C1c1ccccc1 (configuration not stated) | 25.1% |
| CC(=O)C(C)Cc1cc2c(cc1C)C(C)(C)CCC2(C)C (configuration not stated) | 114% |
| Cc1ccc(Nc2nc(N)nc(CSCC(=O)NN)n2)cc1 | 99.5% |
| Cc1ccc(-c2c(-c3ccccc3)c(=O)oc3ccc(C)cc23)cc1 | 145% |
| N#C/C(=C\c1ccc2c(c1)OCO2)n1nnc2cc(F)c(F)cc21 | 71.8% |
| Cc1cccc(Cc2cnc(NC(=O)/C=C/c3ccco3)s2)c1 | 22.2% |
| N=C(N)c1ccc(-c2ccc(-c3cncc4ccccc34)s2)s1 | -75.1% (active) |
| COc1ccc2occ(C3=C(c4c[nH]c5ccccc45)C(=O)N(O)C3=O)c2c1 | 91.3% |
| C=C(C)[C@@H]1CC[C@]2(C(=O)NC3CCCCC3)CC[C@]3(C)[C@H](CC[C@@H]4[C@@]5(C)CCCNC(C)(C)[C@@H]5CC[C@]43C)[C@@H]12 | 55.1% |
| O=C(/C=C/c1ccco1)c1ccc(Nc2nc(Nc3ccc(F)cc3)nc(Nc3ccc(Cl)cc3)n2)cc1 | 61.7% |
| COC(=O)[C@]12CC[C@@H](C)[C@H](C)[C@@H]1C1=CC[C@@H]3[C@@]4(C)C(C=O)=C[C@@](C)(COC(=O)c5ccco5)[C@@H]4C(=O)C[C@@]3(C)[C@]1(C)CC2 | 51.8% |
| COc1cccc(-c2nn(-c3ccccc3)cc2-c2ccnc(NCCNC(=O)Nc3ccc(Cl)c(Cl)c3)c2)c1 | 44% |
| Cc1cc(N2CCCC2)nc(NCc2cc(Nc3ccnc4cc(Cl)ccc34)ccc2F)n1 | -18.4% (active) |
| COc1cc(/C=C/C(=O)c2c(C)nc3ccccc3c2C)ccc1OCCCN1CCN(C(=O)c2ccco2)CC1 | 76.6% |

Reference: PubChem BioAssay (NCI)
